Results filed as inconclusive are left out. Where a call stands in place of a potency, no number is given. A number with no mark means an inactive call. Calls of active or inactive are those of the source. Unless noted, calls come from the whole dose curve.
Key:
[1] = qHTS assay to identify small molecule antagonists of the vitamin D receptor (VDR) signaling pathway - cell viability counter screen (AID 743225; active = well fitted curve in the direction sought with a large enough effect in the repeat runs; an effect the other way counts as inactive or inconclusive; note: nearly all actives have a fitted effect of over 50% in size)
Outline: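 Cytotoxicity toward the VDR-bla HEK 293T line was scored by ATP-based CellTiter-Glo luminescence, read in the wells already used for the beta-lactamase readout after 16 h compound treatment under 3 nM 1-alpha,25-dihydroxyvitamin D3 stimulation.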

[2] = qHTS assay to identify small molecule agonists of the NFkB signaling pathway - cell viability counter screen (AID 1159515); note: nearly all actives have a fitted effect of over 55% in size; note: potency is the fitted concentration of half-maximal effect; for activity, negative = cytotoxic: series mostly up to about 61 µM
Outline: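 NFkB-bla ME-180 cells, 2,000/well, plated overnight at 37 C; compound added for 5 hr at 37 C. Viability read in the same wells as the bla reporter, by CellTiter-Glo luminescence after 30 min at room temperature.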

[3] = qHTS assay to identify small molecule agonists of the endoplasmic reticulum stress response signaling pathway (AID 1159516; active = well fitted activation curve with a large enough effect in the signal ratio in the repeat runs, not every such curve was filed as active; the % refers to the signal ratio)
Outline: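 CellSensor ESRE-bla HeLa cells, 1,500 per well, plated overnight, then exposed to compounds for 5 hr at 37 C. Beta-lactamase reporter read with LiveBLAzer B/G FRET substrate after 2 hr at room temperature, 405 nm excitation, 460 and 530 nm emission.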

[4] = qHTS assay to identify small molecule agonists of the endoplasmic reticulum stress response signaling pathway - cell viability counter screen (AID 1159517);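 note: HeLa cells carrying an ER stress response element beta-lactamase reporter; series mostly up to about 61 µM; nearly all actives have a fitted effect of over 50% in size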
Outline: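 Luminescence readout: CellTiter-Glo, 30 min RT, same wells as the ESRE-bla reporter read. HeLa ESRE-bla, 1,500 cells/well, o/n 37 C; cpd 5 hr 37 C/5% CO2.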

[5] = qHTS assay to identify small molecule antagonists of the retinoid-related orphan receptor gamma (ROR-gamma) signaling pathway - cell viability counter screen (AID 1159520; active = well fitted curve in the direction sought with a large enough effect in the repeat runs; an effect the other way counts as inactive or inconclusive; note: nearly all actives have a fitted effect of over 50% in size; note: potency is the fitted concentration of half-maximal effect)
Outline: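 Tet-on ROR gamma CHO cells (1,000/well) were plated 4 hr, given compounds in DMSO for 2 hr at 37 C, then induced with 1 uM final doxycycline for 16 hr. Viability was read as ATP by CellTiter-Glo luminescence after 30 min.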

[6] = qHTS assay to identify small molecule agonists of the AP-1 signaling pathway - cell viability counter screen (AID 1159525); note: nearly all actives have a fitted effect of over 55% in size; note: potency is the fitted concentration of half-maximal effect
Outline: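 ME-180 AP-1-bla, 2500 cells/well, Opti-MEM + 0.5% dialyzed FBS; overnight 37 °C; cpd 15-pt titration, 5 h 37 °C; CellTiter-Glo 30 min RT; luminescence read; normalised to TOAB and DMSO controls.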

[7] = target: Retinoic acid receptor RXR-alpha (Homo sapiens) (UniProt P19793); experiment: qHTS assay to identify small molecule agonists of the RXR signaling pathway (AID 1159527); note: nearly all actives have a fitted effect of over 35% in size
Retinoic acid receptor RXR-alpha (Homo sapiens), sequence (P19793 whole entry, looked up): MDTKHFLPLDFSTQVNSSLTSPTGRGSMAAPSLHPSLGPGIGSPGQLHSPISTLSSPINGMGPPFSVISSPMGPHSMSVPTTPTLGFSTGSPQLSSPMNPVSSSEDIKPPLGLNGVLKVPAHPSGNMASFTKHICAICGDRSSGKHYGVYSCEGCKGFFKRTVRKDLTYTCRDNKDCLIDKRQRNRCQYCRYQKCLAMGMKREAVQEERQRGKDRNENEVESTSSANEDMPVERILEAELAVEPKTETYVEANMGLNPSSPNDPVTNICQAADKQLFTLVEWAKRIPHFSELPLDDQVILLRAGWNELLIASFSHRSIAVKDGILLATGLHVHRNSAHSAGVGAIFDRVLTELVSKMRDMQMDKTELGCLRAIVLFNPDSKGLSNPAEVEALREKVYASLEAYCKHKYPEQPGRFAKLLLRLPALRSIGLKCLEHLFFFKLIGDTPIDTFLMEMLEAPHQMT
Outline: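 Reporter activation is measured as beta-lactamase activity via FRET substrate cleavage (emission 460/530 nm) in HEK 293T cells expressing an RXR-alpha-driven bla construct, following 16 hr compound exposure at 37 C.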

[8] = qHTS assay to identify small molecule agonists of the AP-1 signaling pathway (AID 1159526); note: potency is the fitted concentration of half-maximal effect
[9] = qHTS assay to identify small molecule agonists of the vitamin D receptor (VDR) signaling pathway - cell viability counter screen (AID 743224; active = well fitted curve in the direction sought with a large enough effect in the repeat runs; an effect the other way counts as inactive or inconclusive; note: nearly all actives have a fitted effect of over 50% in size; note: potency is the fitted concentration of half-maximal effect; for activity change, negative = cytotoxicity: series mostly up to about 63 µM)
Outline: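 VDR-bla cells, 4 h after plating, exposed to compounds for 16 h at 37C; viability then read in the same wells as CellTiter-Glo luminescence after 30 min at room temperature, following the bla FRET read.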

[10] = target: Nuclear receptor ROR-gamma (Homo sapiens) (UniProt P51449); experiment: qHTS assay to identify small molecule antagonists of the retinoid-related orphan receptor gamma (ROR-gamma) signaling pathway (AID 1159521; active = well fitted curve in the direction sought with a large enough effect in the repeat runs; an effect the other way counts as inactive or inconclusive; note: nearly all actives have a fitted effect of over 50% in size; note: potency is the fitted concentration of half-maximal effect;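 for activity change, negative = inhibition: CHO cells with doxycycline inducible ROR-gamma driving an RORE luciferase reporter; top concentration of the series differs between compounds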)
Outline: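 Readout: ONE-Glo luciferase luminescence, 30 min at room temperature. System: Tet-on RORγ CHO, RORE-LUC. Sequence: compound 2 h, doxycycline 1 uM final, 16 h at 37 C.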

For `COc1cc(Cl)ccc1Oc1ccc(Cl)cc1Cl`, the Potency [1] was “inactive”, the Potency [2] was “inactive” and the Potency [3] was “inactive”. For the same compound, the Potency [4] was “inactive”, the Potency [5] was “inactive” and the Potency [6] was “inactive”. The Potency [7] was “inactive”.

In the case of `NCCCN1CCOCC1`, the Potency [1] is reported as “inactive”, the Potency [2] is reported as “inactive” and the Potency [3] is reported as “inactive”. For the same compound, the Potency [4] was “inactive”, the Potency [5] was “inactive” and the Potency [6] was “inactive”. The Potency [8] was “inactive”.

For `CC1(c2ccccc2)OC(C(=O)O)=CC1=O` (stereo not given), the Potency [9] was “inactive”, the Potency [2] was “inactive” and the Potency [3] was “inactive”. For the same compound, the Potency [5] was “inactive”, the Potency [6] was “inactive” and the Potency [8] was “inactive”. The Potency [7] was “inactive”.

For `COc1cc2c(cc1OC)C(C(C(=O)N(CCc1ccc(OC)c(OC)c1OC)CCc1ccc(OC)c(OC)c1OC)c1ccccc1)=NCC2` (stereo not given), the Potency [9] was “inactive”, the Potency [1] was “inactive” and the Potency [2] was “inactive”. For the same compound, the Potency [4] was “inactive”, the Potency [5] was “inactive” and the Potency [10] was “inactive”. For the same compound, the Potency [8] was “inactive” and the Potency [7] was “inactive”.

With `Cc1c(N)cccc1[N+](=O)[O-]` the Potency [1] was “inactive”, the Potency [2] was “inactive” and the Potency [3] was “inactive”. For the same compound, the Potency [5] was “inactive”, the Potency [6] was “inactive” and the Potency [8] was “inactive”.

For `C#C[C@]1(O)CC[C@H]2[C@@H]3CCc4cc(OC5CCCC5)ccc4[C@H]3CC[C@@]21C`, the Potency [9] was “inactive”, the Potency [2] was 21.3 µM (active) and the Potency [3] was “inactive”. The Potency [5] was 29.8 µM (active) and the Potency [10] was 10.6 µM (active).

In the case of `CCCCCCc1ccc(-c2ccc(C#N)cc2)cc1`, the Potency [9] is reported as “inactive”, the Potency [1] is reported as “inactive” and the Potency [2] is reported as “inactive”. The Potency [3] was “inactive”, the Potency [5] was “inactive” and the Potency [6] was “inactive”. The Potency [8] was “inactive”.

In the case of `CCOc1ccc(N)c([N+](=O)[O-])c1`, the Potency [1] is reported as “inactive”, the Potency [2] is reported as “inactive” and the Potency [3] is reported as “inactive”. The Potency [10] was “inactive”, the Potency [6] was “inactive” and the Potency [8] was “inactive”. For the same compound, the Potency [7] was “inactive”.

For `CC1=CCCC(C)(C)C12CCC(C)O2` (stereo not given), the Potency [9] was “inactive”, the Potency [1] was “inactive” and the Potency [2] was “inactive”. The Potency [3] was “inactive”, the Potency [5] was “inactive” and the Potency [6] was “inactive”. For the same compound, the Potency [8] was “inactive” and the Potency [7] was “inactive”.

With `O=C(CS)Nc1ccccc1` the Potency [9] was “inactive”, the Potency [1] was “inactive” and the Potency [2] was “inactive”. The Potency [3] was “inactive”, the Potency [5] was “inactive” and the Potency [10] was “inactive”. For the same compound, the Potency [8] was “inactive”.

In the case of `CC(C)Cc1ccc(C(C)C(=O)OCc2ccccn2)cc1` (stereo not given), the Potency [9] is reported as “inactive”, the Potency [1] is reported as “inactive” and the Potency [2] is reported as “inactive”. The Potency [3] was “inactive”, the Potency [5] was “inactive” and the Potency [6] was 0.239 µM (active). The Potency [8] was “inactive”.

For `CCC(C)O` (stereo not given), the Potency [9] was “inactive”, the Potency [1] was “inactive” and the Potency [2] was “inactive”. For the same compound, the Potency [3] was “inactive”, the Potency [5] was “inactive” and the Potency [6] was “inactive”. The Potency [8] was “inactive” and the Potency [7] was “inactive”.

For `CC(=O)c1ccc2c(c1)N(CCCN(C)C)c1ccccc1S2`, the Potency [9] was “inactive”, the Potency [1] was “inactive” and the Potency [2] was “inactive”. For the same compound, the Potency [3] was “inactive”, the Potency [5] was “inactive” and the Potency [6] was “inactive”. For the same compound, the Potency [7] was “inactive”.

With `Nc1cccc([N+](=O)[O-])c1` the Potency [9] was “inactive”, the Potency [1] was “inactive” and the Potency [2] was “inactive”. The Potency [3] was “inactive”, the Potency [5] was “inactive” and the Potency [6] was “inactive”. For the same compound, the Potency [8] was “inactive” and the Potency [7] was “inactive”.

With `CCC(CC)Nc1ccc(C)c(C)c1` the Potency [1] was “inactive”, the Potency [2] was “inactive” and the Potency [3] was “inactive”. The Potency [5] was “inactive”, the Potency [10] was “inactive” and the Potency [6] was “inactive”.

In the case of `NC(N)=NCCC[C@H](N)C(=O)O`, the activity change, negative = cytotoxicity [9] is reported as -0.114% [at 5.95 µM], the viability change, negative = cytotoxic [1] is reported as -1.77% [at 6.95 µM] and the activity, negative = cytotoxic [2] is reported as 7.11% [at 6.95 µM]. For the same compound, the activation [3] was 0.874% [at 6.95 µM], the activity, negative = cytotoxicity [5] was 0.0529% [at 8.39 µM] and the activity change, negative = inhibition [10] was -5.21% [at 8.39 µM]. The activation [8] was 2.4% [at 6.97 µM] and the activation [7] was 7.8% [at 6.98 µM].

In the case of `OC(C#CCN1CCCC1)(c1ccccc1)c1ccccc1`, the Potency [1] is reported as “inactive”, the Potency [2] is reported as “inactive” and the Potency [3] is reported as “inactive”. For the same compound, the Potency [5] was “inactive”, the Potency [6] was “inactive” and the Potency [8] was 16.9 µM (active). The Potency [7] was “inactive”.

In the case of `COc1ccc(-c2nc3ccc(C4=NNC(=O)CC4C)cc3[nH]2)cc1` (stereo not given), the Potency [9] is reported as “inactive”, the Potency [2] is reported as “inactive” and the Potency [3] is reported as “inactive”. For the same compound, the Potency [10] was “inactive”, the Potency [6] was “inactive” and the Potency [8] was “inactive”.

In the case of `O=C(Nc1ccc(S(=O)(=O)N2CCOCC2)cc1)c1cc(Cl)ccc1NS(=O)(=O)c1ccc(Cl)s1`, the Potency [2] is reported as “inactive”, the Potency [3] is reported as “inactive” and the Potency [5] is reported as “inactive”. For the same compound, the Potency [6] was “inactive” and the Potency [7] was “inactive”.

In the case of `Nc1cccc(S(=O)(=O)c2cccc(N)c2)c1`, the Potency [1] is reported as “inactive”, the Potency [2] is reported as “inactive” and the Potency [3] is reported as “inactive”. The Potency [5] was “inactive”, the Potency [6] was “inactive” and the Potency [8] was “inactive”. The Potency [7] was “inactive”.

For `C[N+](C)(C)CCOC(=O)CCC(=O)OCC[N+](C)(C)C`, the Potency [9] was “inactive”, the Potency [1] was “inactive” and the Potency [2] was “inactive”. For the same compound, the Potency [3] was “inactive”, the Potency [5] was “inactive” and the Potency [6] was “inactive”. The Potency [8] was “inactive” and the Potency [7] was “inactive”.

With `CCCCCCCCCCCCCCOS(=O)(=O)O` the Potency [9] was 43.6 µM (active), the Potency [2] was “inactive” and the Potency [3] was “inactive”. For the same compound, the Potency [5] was “inactive” and the Potency [6] was 54.9 µM (active).

With `CNCCCN1c2ccccc2CCc2ccccc21` the Potency [9] was 15 µM (active), the Potency [2] was “inactive” and the Potency [3] was “inactive”. For the same compound, the Potency [5] was “inactive” and the Potency [6] was “inactive”.

With `CC1=CC[C@H](C(C)C)C=C1` the Potency [9] was “inactive”, the Potency [2] was “inactive” and the Potency [3] was “inactive”. The Potency [5] was “inactive”, the Potency [6] was “inactive” and the Potency [8] was “inactive”. The Potency [7] was “inactive”.

For `CC(C)(COC(=O)c1ccccc1)COC(=O)c1ccccc1`, the Potency [9] was “inactive”, the Potency [1] was “inactive” and the Potency [2] was “inactive”. The Potency [3] was “inactive”, the Potency [5] was “inactive” and the Potency [6] was “inactive”. The Potency [8] was “inactive”.

With `CN1CCC(N(Cc2cccs2)c2ccccc2)CC1` the Potency [9] was 33.5 µM (active), the Potency [1] was “inactive” and the Potency [2] was “inactive”. For the same compound, the Potency [4] was “inactive”, the Potency [5] was “inactive” and the Potency [10] was “inactive”. The Potency [6] was “inactive”.

For `S=C([S-])NCCNC(=S)[S-].[Mn+2]`, the Potency [9] was “inactive”, the Potency [1] was “inactive” and the Potency [2] was “inactive”. The Potency [3] was “inactive”, the Potency [5] was “inactive” and the Potency [6] was “inactive”. For the same compound, the Potency [8] was “inactive”.

In the case of `NC(=O)C(c1ccccc1)(c1ccccc1)[C@@H]1CCN(CCc2ccc3c(c2)CCO3)C1`, the Potency [1] is reported as “inactive”, the Potency [2] is reported as “inactive” and the Potency [3] is reported as “inactive”. The Potency [5] was “inactive”, the Potency [6] was “inactive” and the Potency [8] was “inactive”.

— PubChem BioAssay (Tox21)
